From PubChem BioAssay (NCATS)
Records with an inconclusive call do not appear. Activity calls are given as the source filed them. Calls come from the whole dose curve; as a rule, active = well fitted curve in the direction sought with a large enough effect; inconclusive = small, poorly fitted or top-dose-only effect, or another doubt; inactive = no such curve, though single readings can be large; an effect the other way counts as inactive or inconclusive.

Assays:
[1] = qHTS for differential inhibitors of proliferation of Plasmodium falciparum line HB3 (AID 1886); conditions: series mostly up to 28.7 µM;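 note: parasites grown with compound for 72 h before SYBR Green readout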
[2] = molecular target: Ferritin light chain (Equus caballus) (UniProt P02791); test: qHTS Validation Assay for Identification of Novel General Anesthetics (AID 2323); conditions: horse apoferritin, anesthetic-site fluorescent probe displacement; series mostly up to 76.9 µM
Ferritin light chain (Equus caballus), sequence (P02791 2-175 limits assumed): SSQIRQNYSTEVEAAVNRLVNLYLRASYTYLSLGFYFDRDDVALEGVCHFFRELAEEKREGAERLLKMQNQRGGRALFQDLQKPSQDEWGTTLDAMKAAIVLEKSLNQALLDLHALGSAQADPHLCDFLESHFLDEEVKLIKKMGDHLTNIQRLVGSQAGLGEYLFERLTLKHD
Description: Source: NIH Chemical Genomics Center [NCGC]
Assay Submitter: Roderic Eckenhoff, University of Pennsylvania
Screening Center PI: Christopher P. Austin, NIH
Probe Development: NIH Chemical Genomics Center [NCGC]
Anesthetic development has remained a largely empirical process. There are growing concerns about the cognitive effects of known general anesthetics and acceleration of the onset of neurodegenerative disease. The compounds' toxicity and multiple specific binding targets in the mammalian brain [4] has made them less attractive as drug leads. In this assay, a GABAergic mimetic model system, apoferritin and a profluorescent 1-aminoanthracene ligand (1-AMA), was used to construct a competitive binding assay for identification of novel general anesthetics. […]
in PBS) in columns 3, 4 as negative control and 1-AMA/apoferritin mixture (10 uM horse-spleen apoferritin in 50% saturated 1-aminoanthracene in PBS) in columns 1, 2, 5-48) was dispensed into 1536-well Greiner black assay plates. […] The plates were incubated for 10 min at room temperature, and then read on an EnVision HTS multilabel reader (Perkin-Elmer, Waltham, MA) (end point read, 3 min/plate) using Fura2 BFP excitation filter (380 nm, bandwidth 10 nm) and fluorescein emission filter (535 nm, bandwidth 25 nm) set. […] Activity was computed as the normalized fluorescence response relative to free 1-AMA and 1-AMA/apoferritin complex values. […]

[3] = molecular target: ATP-dependent DNA helicase Q1 (Homo sapiens) (UniProt P46063); test: qHTS Validation Assay for Inhibitors of RecQ-Like Dna Helicase 1 (RECQ1) (AID 2353); conditions: recombinant RECQ1 helicase DNA unwinding assay; series mostly up to 25.6 µM
ATP-dependent DNA helicase Q1 (Homo sapiens), sequence (P46063 whole entry, looked up): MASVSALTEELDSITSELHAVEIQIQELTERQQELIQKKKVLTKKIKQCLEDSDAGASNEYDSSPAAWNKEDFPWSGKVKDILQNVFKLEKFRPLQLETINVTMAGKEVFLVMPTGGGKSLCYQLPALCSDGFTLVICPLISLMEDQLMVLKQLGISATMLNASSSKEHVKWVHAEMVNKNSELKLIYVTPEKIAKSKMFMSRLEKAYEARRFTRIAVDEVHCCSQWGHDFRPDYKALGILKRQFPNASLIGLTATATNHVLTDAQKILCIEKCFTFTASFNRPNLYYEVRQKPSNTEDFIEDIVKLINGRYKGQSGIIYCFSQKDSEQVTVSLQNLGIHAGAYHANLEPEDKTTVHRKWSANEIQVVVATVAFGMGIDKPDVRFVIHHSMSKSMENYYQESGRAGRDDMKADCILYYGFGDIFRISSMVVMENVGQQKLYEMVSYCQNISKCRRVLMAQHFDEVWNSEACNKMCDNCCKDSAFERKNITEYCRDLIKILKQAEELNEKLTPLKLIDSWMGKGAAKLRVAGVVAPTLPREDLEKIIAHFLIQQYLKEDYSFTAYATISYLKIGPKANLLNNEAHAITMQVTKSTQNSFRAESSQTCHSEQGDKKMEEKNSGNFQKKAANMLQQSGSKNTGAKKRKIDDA
Method in brief: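 RECQ1T1 50 nM; forked duplex (20 bp + 30-nt ss tails) 200 nM, ATP 2 mM final; pH 8.0, 2 mM MgCl2, 2.5 ug/ml poly(dI-dC); 15 min compound preincubation; discontinuous kinetic read over 2 h at RT.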

[4] = Validation screen for small molecules that induce DNA re-replication in MCF 10A normal breast cells (AID 463097); conditions: MCF 10A cells, DNA re-replication phenotype imaging; series mostly up to 46.1 µM; note: nearly all actives have a fitted effect of over 60% in size
Method in brief: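 MCF 10A cells exposed to compound 48 hr at 37 C, 5% CO2, then Hoechst-stained 40 min. Laser-scanning imaging of nuclear DNA content (405 nm ex, 500-530 nm em); re-replication scored as rise in nuclei with elevated fluorescence intensity.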

[5] = Cytometric Cell-Based qHTS for Inhibitors of the mTORC1 Signaling Pathway in MEF (Tsc2-/-, p53-/-) Cells (AID 2660); conditions: mTORC1 pathway cytometry; series mostly up to 38.3 µM;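 note: Tsc2 and p53 null MEFs carrying empty vector with compound for 24 h; percent of cells above a phospho-rpS6 to PI ratio cutoff in each well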
Method in brief: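 Cells are plated, treated with compound for 24 hrs at 37 degree Celsius, then fixed, blocked and immunostained for phospho-rpS6 Ser235/236. Propidium iodide counterstain follows. Per-well % positive cells is derived from the PI-normalized phospho-S6 signal.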

[6] = High Content Imaging Cell-Based qHTS for Inhibitors of the mTORC1 Signaling Pathway in MEF (Tsc2-/-, p53-/-) Cells (AID 2666); conditions: at 38.3 µM (top of the series);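 note: percent of cells scored positive for phospho-rpS6 Ser235/236 immunostaining by imaging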
Method in brief: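 Inhibition of rpS6 phosphorylation is measured by immunofluorescence imaging in empty-vector Tsc2-/-, p53-/- mouse embryonic fibroblasts after 24 hrs compound exposure at 37 degree Celsius. Results are reported as % positive cells per well.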

[7] = High Content Imaging Cell-Based qHTS for Inhibitors of the mTORC1 Signaling Pathway in MEF Cells (AID 2667); conditions: series mostly up to 38.3 µM;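 note: Tsc2-/- p53-/- MEFs stably re-expressing wild-type Tsc2 exposed 24 h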
Method in brief: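 Fixed-cell imaging of phospho-S6 (Ser235/236, Alexa-488) after 24 hrs of compound treatment at 37 degree Celsius. Signal was normalized to Hoechst, and thresholds from the highest and lowest wells split cells into % active versus % non-active.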

[8] = Cytometry Cell-Based qHTS for Inhibitors of the mTORC1 Signaling Pathway in MEF cells (AID 2668); conditions: mTORC1 pathway readout; series mostly up to 38.3 µM;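 note: Tsc2-/- p53-/- mouse embryonic fibroblasts stably re-expressing wild-type Tsc2; percent cells positive for phospho-rpS6 Ser235/236 relative to propidium iodide stain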
Method in brief: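 MEFs (Tsc2-/-, p53-/- stably expressing WT Tsc2) treated 24 h at 37 degree Celsius, fixed, stained with Alexa-488 anti-phospho-rpS6 Ser235/236 and propidium iodide; Acumen laser scanning. Reported as % positive cells, phospho-S6 normalized to PI.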

[9] = molecular target: Ubiquitin carboxyl-terminal hydrolase 2 (Homo sapiens) (UniProt O75604); test: qHTS Validation Assay for Inhibitors of Ubiquitin-specific Protease USP2a Using CHOP2 as the Reporter (AID 463106); conditions: USP2a cleavage of CHOP2 reporter, enzymatic; series mostly up to 38.3 µM
Ubiquitin carboxyl-terminal hydrolase 2 (Homo sapiens), sequence (O75604 whole entry, looked up): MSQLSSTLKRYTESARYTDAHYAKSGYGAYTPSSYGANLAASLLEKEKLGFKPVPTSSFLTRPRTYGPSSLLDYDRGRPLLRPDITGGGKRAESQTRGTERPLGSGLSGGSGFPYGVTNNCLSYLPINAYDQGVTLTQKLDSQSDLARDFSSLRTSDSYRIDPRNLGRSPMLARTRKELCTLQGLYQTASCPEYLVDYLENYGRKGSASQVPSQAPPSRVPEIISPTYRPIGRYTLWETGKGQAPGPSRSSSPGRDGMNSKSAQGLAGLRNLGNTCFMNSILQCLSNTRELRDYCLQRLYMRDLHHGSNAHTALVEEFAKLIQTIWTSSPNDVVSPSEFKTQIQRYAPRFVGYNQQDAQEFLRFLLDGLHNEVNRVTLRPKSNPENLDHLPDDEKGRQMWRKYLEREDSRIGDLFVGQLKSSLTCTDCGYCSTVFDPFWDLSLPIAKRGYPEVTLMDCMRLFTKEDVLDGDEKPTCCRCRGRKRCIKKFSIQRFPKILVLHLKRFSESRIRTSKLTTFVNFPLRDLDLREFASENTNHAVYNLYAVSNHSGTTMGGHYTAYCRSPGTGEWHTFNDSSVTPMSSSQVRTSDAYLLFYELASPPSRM
Method in brief: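 Inhibition is expressed relative to NEM as the full-inhibition control, with concentration-response curves classed by fit quality, magnitude and activity. Enzyme (USP2 core, 10nM) meets 25nM Ub-CHOP2 after compound preincubation; readings are taken at 60min.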

[10] = molecular target: DNA polymerase III PolC-type (Bacillus subtilis (strain 168)) (UniProt P13267); test: qHTS Validation Assay for the Inhibitors of DNA Replication in Gram-Positive Bacteria (AID 485295); conditions: Gram-positive bacterial DNA replication assay; series mostly up to 57.1 µM;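 note: PicoGreen fluorescence of double-stranded DNA made on primed circular M13 template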
DNA polymerase III PolC-type (Bacillus subtilis (strain 168)), sequence (P13267 whole entry, looked up): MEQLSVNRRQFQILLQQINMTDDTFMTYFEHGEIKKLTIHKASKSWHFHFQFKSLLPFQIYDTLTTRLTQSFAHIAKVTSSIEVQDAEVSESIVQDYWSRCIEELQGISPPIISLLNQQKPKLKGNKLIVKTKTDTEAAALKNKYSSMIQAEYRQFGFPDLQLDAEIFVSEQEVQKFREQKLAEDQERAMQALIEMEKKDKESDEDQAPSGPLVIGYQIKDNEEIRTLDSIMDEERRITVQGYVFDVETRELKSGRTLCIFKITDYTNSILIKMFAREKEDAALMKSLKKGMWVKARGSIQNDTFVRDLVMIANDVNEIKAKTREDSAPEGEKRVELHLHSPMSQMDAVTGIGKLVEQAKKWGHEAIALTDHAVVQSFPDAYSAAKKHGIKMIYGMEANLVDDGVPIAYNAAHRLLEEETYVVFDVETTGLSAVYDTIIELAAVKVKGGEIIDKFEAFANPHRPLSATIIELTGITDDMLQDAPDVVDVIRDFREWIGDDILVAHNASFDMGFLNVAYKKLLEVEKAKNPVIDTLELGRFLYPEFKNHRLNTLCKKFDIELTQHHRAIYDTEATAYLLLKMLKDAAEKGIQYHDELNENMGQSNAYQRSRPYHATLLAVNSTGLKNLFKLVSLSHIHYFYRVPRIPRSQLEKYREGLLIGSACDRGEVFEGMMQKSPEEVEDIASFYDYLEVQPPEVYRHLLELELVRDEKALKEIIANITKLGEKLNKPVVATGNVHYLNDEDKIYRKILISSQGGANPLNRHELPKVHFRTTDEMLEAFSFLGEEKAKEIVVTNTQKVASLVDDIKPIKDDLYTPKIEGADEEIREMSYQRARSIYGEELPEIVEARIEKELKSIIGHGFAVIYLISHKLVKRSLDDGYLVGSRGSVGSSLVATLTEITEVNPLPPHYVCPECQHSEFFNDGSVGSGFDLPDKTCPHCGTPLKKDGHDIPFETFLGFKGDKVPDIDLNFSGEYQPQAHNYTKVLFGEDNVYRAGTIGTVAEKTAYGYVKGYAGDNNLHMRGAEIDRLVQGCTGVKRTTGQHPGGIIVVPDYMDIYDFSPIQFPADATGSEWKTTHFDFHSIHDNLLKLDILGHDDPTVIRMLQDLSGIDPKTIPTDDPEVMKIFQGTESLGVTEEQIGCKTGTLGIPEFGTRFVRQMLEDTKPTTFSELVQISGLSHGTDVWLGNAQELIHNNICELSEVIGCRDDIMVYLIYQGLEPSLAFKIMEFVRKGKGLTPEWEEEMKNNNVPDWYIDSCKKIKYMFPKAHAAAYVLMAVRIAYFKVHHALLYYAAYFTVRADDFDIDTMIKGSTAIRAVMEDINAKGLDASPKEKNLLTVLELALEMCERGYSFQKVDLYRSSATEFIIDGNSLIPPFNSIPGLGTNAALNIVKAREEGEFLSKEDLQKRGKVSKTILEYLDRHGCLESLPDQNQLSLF
Method in brief: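 Reconstituted B. subtilis Pol III holoenzyme (PolC, beta clamp, SSB, primase) preincubated with compound, then M13Gori single-stranded circular template with dNTPs/NTPs added; room temperature reaction. Stopped with EDTA/PicoGreen; dsDNA fluorescence read, EDTA as full-inhibition control.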

Measured: outcome

CCNC(=O)[C@H]1O[C@@H](n2cnc3c(N)nc(NCCc4ccc(CCC(=O)O)cc4)nc32)[C@H](O)[C@H]1O
inactive: [1] | [2] | [3] | [4]

C[C@H]1O[C@@H](n2cc(F)c(=O)[nH]c2=O)[C@H](O)[C@H]1O
inactive: [5] | [6] | [7] | [8] | [9] | [10]

C=CCc1cccc(C=NNC(=O)CN2CCN(Cc3ccccc3)CC2)c1O
inactive: [5] | [6] | [7] | [9] | [10]
